Experimental data: PubChem BioAssay (NCATS)
Inconclusive results are not listed. The source made the active and inactive calls. The call rests on the fitted dose curve; in most records, active means well fitted inhibition curve with a large enough effect; inconclusive means small, poorly fitted or top-dose-only effect; inactive means flat fitted curve, though single readings scatter.

Assay: qHTS to identify inhibitors of the type 1 interferon - major histocompatibility complex class I in skeletal muscle: primary screen against the NCATS Pharmaceutical Collection (AID 1347407);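 further: luminescence of HiBiT knocked into endogenous HLA-B as interferon-induced MHC class I level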
Details: human skeletal muscle cells, IFN-b-induced MHC-I HiBiT luminescence, 24 h; series mostly up to 45.9 µM; activity change, negative = inhibition: at the top concentration
How it was run: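 A qHTS format is used: 8-point, 1:5 compound series with 46 uM top final concentration, applied alongside 4 ng/ml IFN-beta to HLA-B*08:01-HiBiT knock-in myoblasts. Luminescence is measured after 24 h treatment.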
On the % scale 0 is the no-effect control and ±100 the full control effect.

| Compound | activity change, negative = inhibition |
| --- | --- |
| CN(C)CCC[C@@]1(c2ccc(F)cc2)OCc2cc(C#N)ccc21 | -1.7% (inactive) |
| Cc1cn([C@H]2C[C@H](F)[C@@H](CO)O2)c(=O)[nH]c1=O | -0.728% (inactive) |
| Cl/C(=C\n1cncn1)c1ccc(Cl)cc1Cl | 0.386% (inactive) |
| CC(C)CCCC(C)N (stereo not drawn) | -2.74% (inactive) |
| O=C1OC(CN2CCOCC2)CN1/N=C/c1ccc([N+](=O)[O-])o1 (stereo not drawn) | 0.444% (inactive) |
| CCCCCCCCCCCCCC(=O)OC(C)C | -5.68% (inactive) |
| CCCCC(CC)CN1CN(CC(CC)CCCC)CC(C)(N)C1 (stereo not drawn) | -6.75% (inactive) |
| Cc1cc(C)cc(OCC2CNC(=O)O2)c1 (stereo not drawn) | -1.52% (inactive) |
| NS(=O)(=O)c1ccc(Cl)c(S(N)(=O)=O)c1 | 2.2% (inactive) |
| CC(O)Cn1cnc2c1c(=O)n(C)c(=O)n2C (stereo not drawn) | 1.69% (inactive) |
| Cc1cccc(C)c1NC(=O)CN1CCCCCC1 | 0.0781% (inactive) |
| CC(=O)NCCCCCC(=O)O | 0.603% (inactive) |
| COc1cc([C@H]2Oc3cc([C@H]4Oc5cc(O)cc(O)c5C(=O)[C@@H]4O)ccc3O[C@@H]2CO)ccc1O | -15.9% (inactive) |
| CC(=O)Oc1ccc(C)cc1 | -6.32% (inactive) |
| C[C@@H](O)[C@H]1C(=O)N2C(C(=O)O)=C([C@H]3CCCO3)S[C@H]12 | -0.475% (inactive) |
| COc1cc(O)c(C(=O)c2ccccc2)cc1S(=O)(=O)O | 0.218% (inactive) |
| CC(C)(C)NCC(O)COc1cccc2c1C[C@H](O)[C@H](O)C2 (stereo partly drawn) | 5.87% (inactive) |
| CCOc1ccccc1C(N)=O | 27.9% (inactive) |
| C[N+]1(CC2COC(c3ccccc3)(C3CCCCC3)O2)CCCCC1 (stereo not drawn) | -10.1% (inactive) |

| Compound | activity change, negative = inhibition |
| --- | --- |
| CCCCC(CC)COC(=O)c1ccc(N(C)C)cc1 (stereo not drawn) | 3.45% (inactive) |
| CCCCCCCCCCCCSCCOCCO | -2.19% (inactive) |
| CO[C@H]1C=CO[C@@]2(C)Oc3c(C)c(O)c4c(O)c(c(/C=N/N5CCN(C)CC5)c(O)c4c3C2=O)NC(=O)/C(C)=C\C=C[C@H](C)[C@H](O)[C@@H](C)[C@@H](O)[C@@H](C)[C@H](OC(C)=O)[C@@H]1C | -16.2% (inactive) |
| CC1(C)OC[C@@H]2O[C@@]3(C(=O)O)OC(C)(C)O[C@H]3[C@@H]2O1 | 4.03% (inactive) |
| NS(=O)(=O)c1cc(C(=O)O)cc(N2CCCC2)c1Oc1ccccc1 | 1.24% (inactive) |
| CCCCN1C[C@H](O)[C@@H](O)[C@H](O)[C@H]1CO | -9.31% (inactive) |
| CC(=O)Nc1ccc(OC(=O)c2ccccc2OC(C)=O)cc1 | 5.71% (inactive) |
| CCCCCCCCCCCCOCCOCCOCCOCCOCCOCCOCCOCCOCCO | 4.8% (inactive) |
| O=C(c1ccc(F)cc1)C1CCN(CCn2c(=S)[nH]c3ccccc3c2=O)CC1 | -9.86% (inactive) |
| C/C=C/C=N/NC(=O)c1ccncc1 | -4.26% (inactive) |
| Cc1ccccc1OCC(O)CO (stereo not drawn) | -7.3% (inactive) |
| CC(C(=O)O)c1cccc(Oc2ccccc2)c1 (stereo not drawn) | -15.3% (inactive) |
| O=c1[nH]c(=O)n([C@H]2C[C@H](O)[C@@H](CO)O2)cc1F | 6.59% (inactive) |
| COc1cc(C(=O)NCc2ccc(OCCN(C)C)cc2)cc(OC)c1OC | -19.1% (inactive) |
| CC(=O)NO | -9.64% (inactive) |
| O=C(CCCN1CC=C(n2c(=O)[nH]c3ccccc32)CC1)c1ccc(F)cc1 | -3.19% (inactive) |
| CCCCCCCC/C=C\CCCCCCCCN | 11.4% (inactive) |
| NC(=O)c1ccccc1O | -2.24% (inactive) |
| CN(CCCN1c2ccccc2CCc2ccccc21)CC(=O)c1ccc(Cl)cc1 | 10.4% (inactive) |
